Source: PubChem BioAssay (EPA / NIEHS)
Active and inactive are the calls of the source. Rule for the calls: active = hit-call score of the fitted dose curve at least 0.9, where 1 is the maximum; inactive = score below 0.9.

Assay: ATG_CRE_CIS: Attagene CIS-FACTORIAL HepG2 Assay for human cAMP Responsive Element (CRE) binding protein 3 (AID 2282926)
Conditions: HepG2 CRE cis-reporter, Attagene multiplexed mRNA; actives raise or lower the signal
Experimental: ATG_CIS is a cell-based, multiplexed-readout assay that uses HepG2, a human liver cell line, with measurements taken at 24 hours after chemical dosing in a 24-well plate.ATG_CRE_CIS is one of 52 assay component(s) measured or calculated from the ATG_CIS assay. It is designed to make measurements of mRNA induction, a form of inducible reporter, as detected with fluorescence intensity signals by Reverse transcription polymerase chain reaction (RT-PCR) and Capillary electrophoresis technology.Data from the assay component ATG_CRE_CIS was analyzed into 1 assay endpoint. This assay endpoint, ATG_CRE_CIS, was analyzed with bidirectional fitting relative to DMSO as the negative control and baseline of activity. Using a type of inducible reporter, measures of mRNA for gain or loss-of-signal activity can be used to understand the reporter gene at the transcription factor-level as they relate to the gene CREB3. Furthermore, this assay endpoint can be referred to as a primary readout, because this assay has produced multiple assay endpoints where this one serves a reporter gene function. To generalize the intended target to other relatable targets, this assay endpoint is annotated to the dna binding intended target family, where the subfamily is basic leucine zipper.
Human liver HepG2 cells are transiently transfected with multiple reporter transcription units (MRTUs) in 6-well plates using FuGene 6 reagent (Roche; 3 ml FuGene/1 mg DNA). The MRTU constructs are regulated by a cis-regulating element (promoter). […] A major difference between the CIS and TRANS system is that in CIS activities of endogenous TFs are measured, whereas the TRANS assay evaluates changes in activities of exogenous, chimeric NR-Gal4 proteins. […] At the end of 24 hour incubation, total RNA was isolated using TriZol reagent (Invitrogen). The isolated RNA is then reverse-transcribed using oligo(dT) primer and Mo-MLV reverse transcriptase (Invitrogen) with DNAse I (Ambion) treatment for 30 min. The one-tenth of the produced cDNA was amplified by PCR using Taq DNA polymerase (Invitrogen) and two reporter sequence-specific primers. The PCR products were fluorescently labeled by primer extension with 6-arboxyfluorescein (6-FAM) 5'-labeled reporter sequence-specific primer (2 min at 95 C, 20 s at 68 C and 10 min at 72 C) and these products were digested with 5U of HpaI (New England Biolabs) for 2h at 37 C. The fragments were purified using Qiaquick PCR columns (Qiagen), analyzed on an ABI 3130xL genetic analyzer (Applied Biosystems) with peak positions identified by using a set of X-rhodamine (ROX)-labeled MapMarker1000 molecular weight standards (BioVentures). The raw capillary electrophoresis data was processed using Attagraph software (Attagene).

SMILES	outcome	AC50
COc1ccc(C(=O)/C(Br)=C\C(=O)O)cc1	inactive	–
Nc1nc(N)nc(-c2ccccc2)n1	inactive	–
CCC(=O)C1CC(C(C)C)CC=C1C (stereo not given)	inactive	–
C=CC(=O)O[C@H]1C[C@@H]2CC[C@@]1(C)C2(C)C	–	180 µM (active)
COC(=O)c1ccc(C(=O)OC)c(C(=O)OC)c1	inactive	–
CCCCCCCCCC(C)=O	inactive	–
CCCCCCCO	inactive	–
O=S(=O)(O)c1ccc(Nc2nc(Nc3ccc(C=Cc4ccc(Nc5nc(Nc6ccc(S(=O)(=O)O)cc6)nc(N(CCO)CCO)n5)cc4S(=O)(=O)O)c(S(=O)(=O)O)c3)nc(N(CCO)CCO)n2)cc1	inactive	–
CCCCOCCOCCOC(C)=O	inactive	–
CCCCCCOC(=O)CCCCC(=O)OCCCCCC	inactive	–
CCC(C)C(=O)OC (stereo not given)	inactive	–
CCN1CN(CC)CN(CC)C1	–	162 µM (active)
Fc1ccc(Br)cc1	inactive	–
CCOC(=O)OC(=O)OCC	inactive	–
CCCCNS(=O)(=O)c1ccccc1	inactive	–
CC(C)(CO)C(O)C(=O)NCCCO (stereo not given)	inactive	–
CCCCCC(=O)OCC	inactive	–
CCCCOC(=O)CCC(C)=O	inactive	–
Nc1ccc(C(=O)O)cc1	inactive	–
C=CC(=O)NCOCCCC	inactive	–

SMILES	outcome	AC50
CC1CCC(=O)C1=O (stereo not given)	inactive	–
O=C(O)CCC(=O)O	inactive	–
CC1(C)C(=O)N(CO)C(=O)N1CO	inactive	–
CC(C)C(=O)OCCOc1ccccc1	inactive	–
C=CC(C)(O)CC/C=C(\C)CC (stereo not given)	inactive	–
CCc1cccc(CC)c1	inactive	–
CCCCCCCCC(CO)CCCCCC (stereo not given)	–	100 µM (active)
C=C(C)C1CC=C(C)CC1 (stereo not given)	inactive	–
CCCCCCCC(=O)OCC	inactive	–
CCCCCCCCCCCCCc1ccccc1	inactive	–
C=C[C@@]1(C)CC(=O)[C@]2(O)[C@@]3(C)[C@@H](O)CCC(C)(C)[C@@H]3[C@H](O)[C@H](OC(C)=O)[C@@]2(C)O1	–	3.45 µM (active)
CCc1occc(=O)c1O	inactive	–
O=C(Nc1ccccc1)c1cc(Cl)ccc1O	–	3.19 µM (active)
CC1OC(=O)C(C)OC1=O (stereo not given)	inactive	–
CC1=CCC(C(C)C)C=C1 (stereo not given)	inactive	–
O=C1CCCCC1C1CCCCC1 (stereo not given)	inactive	–
Nc1ccc(O)c([N+](=O)[O-])c1	inactive	–
CC(c1cc(C(C)(C)C)cc(C(C)(C)C)c1O)c1cc(C(C)(C)C)cc(C(C)(C)C)c1O	inactive	–
Cc1cc(C)n(CO)n1	inactive	–
Cn1ccnc1	inactive	–
